A selection: hits, their analogues and other compounds. The true share with any hit is near 2.3%.
CHO-K1 Ca PAM = counter-screen for M1 PAMs: effect in parental CHO-K1 cells | activation, % at 3 µM | ATP EC20, Fluo-8 calcium fluorescence; 0% at ATP EC20, 100% at ATP max | 360,000 compounds, 0.02% hits;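 active = activation above the run cutoff, the mean activation of all test compounds plus 3 SD, cut at about 40% in these data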;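 note: peak over basal fluorescence ratio in a 140 s read after ATP addition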
CHRM1 agonist = agonists of human M1 muscarinic receptor; AID 588814; CHO-K1 hM1, Fluo-8 calcium fluorescence, agonist mode; 0% DMSO, 100% acetylcholine EC100; P11229; 360,000 compounds, 0.33% hits; activation, % at 3 µM;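 active = activation above the run's mean compound activation plus 3 SD, cut at about 16% in these data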;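 note: peak over basal fluorescence ratio within a 140 s kinetic read after compound addition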
Target sequence (P11229 whole entry, looked up): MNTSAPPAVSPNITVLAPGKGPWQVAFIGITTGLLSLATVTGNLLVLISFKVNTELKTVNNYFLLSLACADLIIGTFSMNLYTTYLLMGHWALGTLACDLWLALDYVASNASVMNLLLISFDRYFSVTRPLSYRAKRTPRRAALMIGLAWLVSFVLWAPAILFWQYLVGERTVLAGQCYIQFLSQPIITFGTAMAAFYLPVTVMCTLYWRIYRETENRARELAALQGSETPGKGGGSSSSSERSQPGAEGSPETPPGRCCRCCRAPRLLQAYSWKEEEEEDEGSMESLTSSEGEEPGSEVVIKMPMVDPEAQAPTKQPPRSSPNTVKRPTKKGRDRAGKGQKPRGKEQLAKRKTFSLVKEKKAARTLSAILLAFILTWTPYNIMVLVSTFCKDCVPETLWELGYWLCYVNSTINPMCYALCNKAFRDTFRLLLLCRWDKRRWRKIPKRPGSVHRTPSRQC
CHO-K1 Ca antag = M1 antagonist counterscreen hit in parental CHO-K1 cells; ATP-induced calcium, Fluo-8 fluorescence; inhibition, % at 3 µM; 360,000 compounds, 0.6% hits; AID 602250;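 active = inhibition above a per-plate cutoff, the plate's mean sample inhibition plus 3 SD, cut at about 24% in these data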;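 note: 0% = DMSO plus EC80 ATP and 100% = DMSO alone without ATP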
CHRM1 PAM = human CHRM1 positive allosteric modulation. CHO-K1 hM1, Fluo-8 calcium fluorescence, ACh EC20; 0% = ACh EC20, 100% = maximal ACh. activation, % at 3 µM. P11229. 360,000 compounds, 0.088% hits; in the data active = activation above about 19%, passing the limit was not always enough
CHO-K1 Ca ag = M1 agonist counterscreen hit in parental CHO-K1 cells | Fluo-8 calcium fluorescence; scaled to maximal ATP response, vehicle zero | activation, % at 3 µM | 360,000 compounds, 0.48% hits | AID 602248; in the data active = activation above about 15%;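 note: untransfected CHO-K1 host cells lacking M1 receptor as counterscreen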
M1 antag = blocks human M1 muscarinic receptor | AID 588852 | 360,000 compounds, 1.3% hits | CHO-K1 hM1, Fluo-8 calcium fluorescence, ACh EC80 antagonist | inhibition, % at 3 µM | P11229;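 active = percent inhibition above its own plate's cutoff, namely the mean of that plate's compound wells plus 3 SD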;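 note: peak over basal fluorescence ratio during 140 s after agonist addition; 0% = ACh EC80 plus DMSO and 100% = DMSO alone without agonist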
* hit, by the source's call.

SMILES	CHO-K1 Ca PAM	CHRM1 agonist	CHO-K1 Ca antag	CHRM1 PAM	CHO-K1 Ca ag	M1 antag
COC(=O)C(CC(=O)c1ccc(Cl)cc1)c1ccc(C)cc1 (configuration not stated)	-4	-5	-2	33*	-1	5
CCOC(=O)c1[nH]ncc1CN1CCCC(C(=O)c2ccc(SC)cc2)C1 (configuration not stated)	-4	-14	6	-6	0	3
COc1ccc(S(=O)(=O)N2CCc3ccccc32)cc1C(=O)O	23	-5	-17	5	2	-15
CC(=O)c1cccc(OCc2cc(C(=O)N3CCSCC3)no2)c1	-2	-2	0	6	11	-7
CCC1CCCCN1Cc1ccc(CNC(=O)CCc2nnc3ccc(N4CCCCC4)nn23)o1 (configuration not stated)	-13	-6	-10	-17	0	43*
O=C1c2cccc3c([N+](=O)[O-])ccc(c23)C(=O)N1c1ccccn1	9	-5	10	-3	0	20
COc1cc(OC)c(-c2c3cc(O)c(=O)cc-3oc3cc(O)c(O)cc23)cc1OC	-16	385*	68*	-28	258*	74*
Cc1nn(S(=O)(=O)c2ccccc2)c(C)c1Sc1ccc([N+](=O)[O-])cc1	-2	-4	-4	-14	6	13
O=C(CCC(=O)N1CCN(C2CCCCC2)CC1)Nc1nnc(C(F)(F)F)s1	5	4	-3	6	1	4
O=C(NCCNC(=O)Nc1ccc(Cl)cc1)Nc1ccc(Cl)cc1	-19	0	0	-2	0	4
COc1ccc(C)cc1NC(=O)COC(=O)Cc1ccc(-c2ccccc2)cc1	23	-5	-4	4	1	-10
Cc1ccccc1-c1cc(C(=O)Nc2sc(C(=O)OC(C)C)c(C)c2C#N)c2ccccc2n1	-4	1	35*	-16	5	31*
CC(=O)c1cccc(NC(=O)Nc2ccc3c(c2)N(C)C(=O)CS3)c1	-1	5	8	-18	15	35*
O=C(Nc1cccc(Cl)c1)ON=C1c2ccccc2-c2ccccc21	-15	-9	21	-16	2	29*
Cn1c(=O)c(C#N)c(-c2ccc(F)cc2)c2cc(C(=O)c3cc(Cl)cc(Cl)c3O)cnc21	-11	3	12	-12	14	31*
CN1C[C@@H]2C(c3ccc(Cl)nc3)C3(c4ccc(C#N)cc4)CC2(C3)[C@H]1c1ccccc1 (some centres not stated)	6	-13	-7	-38	1	55*
O=C(COC(=O)c1ncc(Cl)c(Cl)c1Cl)NC(=O)c1ccccc1	-20	-1	6	7	0	-1
CCN(CC1CCCN(CCc2cccc(F)c2)C1)C(=O)c1ccoc1C (configuration not stated)	14	-9	-6	-11	-1	9
COc1ccc2[nH]cc(CCNC(=O)COc3cc(C)cc4oc(=O)cc(C)c34)c2c1	-17	-1	11	-24	4	31*
COc1ccc(S(=O)(=O)N(C)CC(=O)NCC2CCCO2)cc1OC (configuration not stated)	-8	0	-5	14	0	-15
C=CC[N+]1(CC#CCOC(c2ccccc2)c2ccccc2)CCOCC1	-2	-14	1	-28	0	49*
Cc1nnc(NC(=O)C2CCN(S(=O)(=O)c3ccc(F)c(Cl)c3)CC2)o1	2	-3	4	6	0	-11
Fc1ccc(-n2nnnc2-c2cnc(-c3cccs3)nc2C(F)(F)F)cc1	15	2	13	-16	5	57*
CN(C)c1ccc(C(=O)Nc2cccc(S(=O)(=O)N3CCCC3)c2)cc1	14	-7	4	-25	0	46*
CCS(=O)(=O)N1Cc2ccccc2CC1C(=O)Nc1nc(C)cs1 (configuration not stated)	-11	-1	32*	6	-1	-9
SMILES	CHO-K1 Ca PAM	CHRM1 agonist	CHO-K1 Ca antag	CHRM1 PAM	CHO-K1 Ca ag	M1 antag
CN(C)[C@@H]1CCC[C@@H]1OC(=O)C(c1ccccc1)c1ccccc1	20	-8	-8	-25	2	31*
COc1ccc(CCNC(=O)CCC(=O)NC2CCCC(C)C2C)cc1OC (configuration not stated)	6	-3	29*	6	-1	-11
Cc1cccc(NC(=O)C2CCCN(C(=O)Nc3ccccc3)C2)c1C (configuration not stated)	24	-5	-9	6	1	-10
COc1cc(CC(=O)N2CCN(S(=O)(=O)c3ccc(C)cc3)CC2)cc(OC)c1OC	16	-1	-22	4	1	-2
COc1cccc(CN(C)C(=O)c2cccc(S(=O)(=O)N3CCN(c4ccc(F)cc4)CC3)c2)c1OC	-22	-2	11	-10	10	28*
COc1ccc(NC(=S)NCc2ccco2)cc1	18	-4	-17	5	0	-6
Cc1cc(S(=O)(=O)N2CCN(c3ccc(F)cc3)CC2)ccc1-n1cnnn1	9	-6	-16	4	6	-5
COc1ccc(N(C)S(=O)(=O)c2cccc(C(=O)Nc3nc4ccccc4[nH]3)c2)cc1	-13	-4	-7	-15	8	34*
CCOC(=O)CN(C(=O)CSc1nnc(COc2ccc(OC)cc2)n1C)c1ccccc1	6	-2	-1	4	0	15
C(=C\c1ccccc1)/CN1CCN(Cc2nc(Cc3ccccc3)no2)CC1	16	-12	6	-31	0	43*
CCN(CC)S(=O)(=O)c1ccc(N2CCCC2)c(NC(=O)c2ccc(N3CCCC3=O)cc2)c1	10	-4	-9	13	0	-15
CC(OC(=O)c1cc(=O)[nH]c2ccccc12)c1ccccc1 (configuration not stated)	3	-3	-12	-6	1	-5
COc1cc(SC)ccc1C(=O)N1CCN(S(=O)(=O)/C=C/c2ccccc2)CC1	0	0	-10	13	2	-16
Cc1ccccc1CN1CCN(c2ccc(S(=O)(=O)N3CCCC3)cn2)CC1	-6	-8	-17	-11	0	3
CC(=O)N1CCc2ccc(S(=O)(=O)N3CCc4ccccc43)cc21	-17	-3	13	-20	10	35*
Cn1c(N)c(C(=O)CSc2nc(C3CC3)n(-c3ccccc3)n2)c(=O)n(C)c1=O	14	22*	-15	4	2	-13
CCN(CC(=O)Nc1cc(Cl)ccc1C)C(=O)c1nc2nc(C)cc(C)n2n1	14	-2	-18	14	0	-18

Compound activity from PubChem.
